# Measurements: PubChem BioAssay (NCATS)
# Records with an inconclusive call do not appear. Activity calls are given as the source filed them. The call rests on the fitted dose curve; in most records, active means well fitted cell-killing curve with a large enough effect; inconclusive means small, poorly fitted or top-dose-only effect; inactive means flat fitted curve, though single readings scatter.
# Experiment: Cell Viability - LYMP2-023 (AID 975); further: nearly all actives have a fitted effect of over 55% in size;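 on activity change, negative = cytotoxicity: plate controls were DMSO only for no effect and 92 µM tetraoctylammonium bromide control for full effect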
# Details: LYMP2-023 lymphoblastoid cell viability; series mostly up to 92.2 µM; activity change, negative = cytotoxicity: at the top concentration
# Source text: NIH Chemical Genomics Center [NCGC]
# NIH Molecular Libraries Screening Centers Network [MLSCN]
# National Institutes of Environmental Health Sciences [NIEHS]
# National Toxicology Program [NTP]
# We have developed a 1536-well cell-based assay for quantitative high throughput screening (qHTS) against a number of cell lines to determine in vitro cytotoxicity of small molecules. This particular assay uses a human lymphoblastoid cell line (LYMP2-023) purchased from Coriell Institute for Medical Research.
# NCGC Assay Protocol Summary:
# The CellTiter-Glo luminescent cell viability assay (Promega) is a homogeneous method to measure the number of viable cells in culture. The end point readout of this assay is based on quantitation of intracellular ATP, an indicator of metabolic activity, using the luciferase reaction. Luciferase catalyzes the oxidation of beetle Luciferin to oxyluciferin and light in the presence of ATP. The luminescent signal is proportional to amount of ATP present.
# Using the CellTiter-Glo luminescent cell viability assay, the amount of cellular ATP was measured in the lymphoblastoid cell line with complete culture medium following compound treatment for 24 hours. The assay was performed in opaque white Kalypsys 1536-well plates. In the screen, tetraoctylammonium bromide was used as positive control. Library compounds were measured for their ability to cause acute toxicity in the cell line, as reflected by a decrease in intracellular ATP levels, in a concentration-dependent manner. […] AC50 values were determined from concentration-response data modeled with the standard Hill equation.
# qHTS protocol for CellTiter Glo lymphoblastoid cellular assay
# [Step] [Parameter] [Value] [Description]
# 1. Reagent; 5 uL; 2500 lymphoblastoid cells/well
# 2. Time; 5 hr; 37 C incubation
# 4. Controls; 23 nL; Tetraoctylammonium bromide 6.4pM to 92 uM
# 5. Time; 24 hr; 37 C incubation
# 6. Reagent; 5 uL; CellTiter Glo reagent
# 7. Time; 30 min; Room Temperature
# 8. Detection; Luminescence; Viewlux plate reader
# Keywords: cell viability, cytotoxicity, lymphoblastoid cell line, luminescence, NTPHTS, NTPHTS_NCGC, NIEHS, DSSTox, MLSMR, MLSCN, NIH Roadmap, qHTS, NCGC
# Potency means the concentration at half of the fitted maximal effect.
SMILES,Potency,"activity change, negative = cytotoxicity"
OC[P+](CO)(CO)CO,25.1 µM (active),
O=c1ccc(=O)[nH][nH]1,,-2.6% (inactive)
Cc1ccccc1[N+](=O)[O-],,-2.37% (inactive)
O=C(O)C(Br)Br,,-14.7% (inactive)
ClCCCCl,,0.0109% (inactive)
C=CC(=O)OCC(C)C,,-3.99% (inactive)
ClCc1ccccc1,,0.522% (inactive)
CCCC[N+](=O)[O-],,0.469% (inactive)
CC(=O)NNc1ccccc1,,-1.68% (inactive)
O=C(O)CBr,,-1.29% (inactive)
O=[N+]([O-])/C=C/c1ccccc1,50.1 µM (active),
CCCBr,,0.179% (inactive)
c1ccc(NNc2ccccc2)cc1,,-7.83% (inactive)
CC(C)CC(C)N (stereo not given),,-0.777% (inactive)
C=COC(C)=O,,-4.29% (inactive)
COc1c(C(C)(C)C)cc([N+](=O)[O-])c(C)c1[N+](=O)[O-],,-1.6% (inactive)
CN(C)c1ccc(N(C)C)cc1,,-24.2% (inactive)
O=[N+]([O-])c1cccc(O)c1,,-2.81% (inactive)
CC(C)(C)C(O)(CCc1ccc(Cl)cc1)Cn1cncn1 (stereo not given),,-7.55% (inactive)
Oc1cc(Cl)ccc1Cl,,-1.42% (inactive)

SMILES,Potency,"activity change, negative = cytotoxicity"
Nc1cccc(Cl)c1,,1.01% (inactive)
O=[N+]([O-])c1ccccc1CCl,,-36.7% (inactive)
Cc1cccc(C)c1N,,3.04% (inactive)
Cc1cc(C)cc(OP(=O)(Oc2cc(C)cc(C)c2)Oc2cc(C)cc(C)c2)c1,,-4.54% (inactive)
CCOP(=O)(OCC)OCC,,-5.71% (inactive)
C=C(C)CCl,,-3.67% (inactive)
CC(C)Br,,-1.48% (inactive)
O=S(=O)(O)F,,0.78% (inactive)
CN(C)c1ccccc1,,0.47% (inactive)
ClC(Br)Br,,-8.46% (inactive)
ClC(Cl)Br,,-0.439% (inactive)
Cc1ccc(N)cc1N,,-2.68% (inactive)
ClC(Cl)C(Cl)Cl,,-4.52% (inactive)
Cc1cc(-c2cc(C)c(N)c(C)c2)cc(C)c1N,,1.33% (inactive)
CC(C)C#N,,6.79% (inactive)
C=CCc1cc(OC)c2c(c1)OCO2,,2.63% (inactive)
COC(=O)c1ccccc1N,,-3.95% (inactive)
COc1cc(-c2ccc(N)c(OC)c2)ccc1N,,0.219% (inactive)
C=CCBr,,6.54% (inactive)
C=CCOCC1CO1 (stereo not given),,-3.61% (inactive)
